We go through six compounds from PubChem BioAssay.

Activity calls are given as the source filed them.

The subject of assay [1] is Human papillomavirus type 1a protein E7 (residues 44-93). Put plainly: small molecules binding HPV E7 44-93 – biochemical, small-molecule microarray, residues 44-93, 635 nm fluorescence, primary screen (AID 1108).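 Further: E7 fragment applied at 1 µg/mL in TBST for 1 h at 4 C; score combines spot fluorescence with its signal to noise ratio.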 Conditions: fluorescence 635 nm, higher = more signal.
The nature of assay [2]: hepatitis C replication reporter changes, two-sided – Huh7 cells, luciferase reporter, HCV replication inhibitor project, primary screen (AID 1109).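 Further: huh7 hepatoma cells harbouring a luciferase neomycin HCV replicon reporter; luciferase luminescence as measure of HCV replicon replication; test concentration not given here.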 To be noted: Huh7 HCV replicon luciferase reporter, 48 h; higher = more signal. On the technique in general: In a reporter assay the amount or activity of a reporter protein is the signal.
Assay [3] has as its target Left-right determination factor 2 (Homo sapiens) (UniProt O00292). Put plainly: small molecules binding LEFTY2 protein – biochemical, small-molecule microarray, 635 nm fluorescence scan, primary screen (AID 1110). Conditions: higher = more signal.
Assay [4] concerns the target Calmodulin-1 (Homo sapiens) (UniProt P0DP23). Put plainly: small molecules binding calmodulin-1 with EGTA – biochemical, small-molecule microarray, Cy5-labelled CALM1, profiling panel (AID 1111).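 Further: labelled calmodulin applied in Tris saline Tween buffer holding calcium plus EGTA and DTT.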 Conditions: Cy5-CALM1 binding fluorescence, higher = more signal.
Assay [5] shares this target. Put plainly: small molecules binding Ca-loaded calmodulin-1 – biochemical, small-molecule microarray, Cy5-labelled CALM1, plus calcium, artefact control for SMM control-protein annotation, profiling panel (AID 1112).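 Further: score merges spot fluorescence with signal to noise from triplicate slides.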 Conditions: Cy5-CALM1 binding fluorescence, higher = more signal.
Assay [6] can be described thus: probe aWnt5a binding to arrayed compounds – biochemical, biotinylated probe, 635/667 nm fluorescence, primary screen (AID 1113).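 Further: score merges 667 nm fluorescence intensity with signal-to-noise per printed feature.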 To be noted: small-molecule microarray, higher = more signal.
Assay [7] can be described thus: probe aShh binding to arrayed compounds – biochemical, biotinylated probe, 635/667 nm fluorescence, primary screen (AID 1114).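 Further: probe is biotin-labelled aShh protein from a stem cell growth factor screen; measures binding of labelled protein to compounds printed on the slide; score merges feature fluorescence at 667 nm with signal-to-noise.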 Conditions: small-molecule microarray, higher = more signal.
Assay [8] in a line: probe aNog binding to arrayed compounds – biochemical, biotinylated probe, 635/667 nm fluorescence, primary screen (AID 1115).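 Further: probe is biotinylated aNog protein used at 0.15 µg/mL for 1 h at 4 C; z-score combines 667 nm fluorescence of each spot with its signal to noise.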 Conditions: small-molecule microarray, higher = more signal.
Assay [9] deals with Torsin-1A-interacting protein 1 (Homo sapiens) (UniProt Q5JTV8). Nature of the assay: compound microarray binding of lysate hLAP1 – cell lysate, small-molecule microarray, COS7 lysate, 635/667 nm fluorescence, primary screen (AID 1116). To be noted: 635 nm fluorescence, higher = more signal.
Assay [10] has as its target Alpha-bungarotoxin (Bungarus multicinctus) (UniProt P60615). Nature of the assay: compounds binding labelled alpha-BTX control protein – biochemical, small-molecule microarray, Alexa647 label, 635/667 nm fluorescence, artefact control for SMM control protein annotation, profiling panel (AID 1117). Conditions: alpha-BTX-A647 binding fluorescence, higher = more signal.
Another assay concerns the target Albumin (Bos taurus) (UniProt P02769). Nature of the assay: compounds binding labelled BSA control protein – biochemical, small-molecule microarray, Alexa647 label, 635/667 nm fluorescence, artefact control for SMM control protein annotation, profiling panel (AID 1118).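 Further: score merges 667 nm emission intensity and signal-to-noise per printed compound spot.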 To be noted: BSA-A647 binding, fluorescence 635 nm, higher = more signal.
Assay [11] is described as follows: probe aXIP binding to arrayed compounds – biochemical, NeuroSMM set, 635/667 nm fluorescence, primary screen (AID 1119).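 Further: probe is the protein aXip251-270 applied at 1 µg/mL to compound-printed slides; binding of probe to printed compounds measured as 667 nm fluorescence plus signal to noise.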 Conditions: small-molecule microarray, higher = more signal, called active from +8 up or from −8 down.
Assay [12] can be described thus: probe aNOTCH3 binding on compound microarray – biochemical, small-molecule microarray, 635/667 nm fluorescence, primary screen (AID 1120).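 Further: probe is a biotin-tagged antibody raised against NOTCH3 rather than NOTCH3 protein; score merges spot fluorescence near 667 nm with spot signal to noise.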 Conditions: higher = more signal.
Assay [13] can be described thus: probe aNOTCH2 binding on compound microarray – biochemical, small-molecule microarray, 635/667 nm fluorescence, primary screen (AID 1121).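 Further: score merges feature fluorescence read at 667 nm with its signal to noise.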 Conditions: higher = more signal.
Assay [14] addresses Carbonic anhydrase 2 (Homo sapiens) (UniProt P00918). Put plainly: compounds binding carbonic anhydrase 2 – biochemical, small-molecule microarray, Alexa647-labelled CAII, profiling panel (AID 1122). To be noted: CAII-A647 binding fluorescence, higher = more signal.
A short description of assay [15]: COS7 lysate on small-molecule microarray, probe aHis, 635 nm (AID 1123).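 Further: z-score combines 667nm fluorescence intensity with signal-to-noise per printed compound spot.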 To be noted: COS7 cell lysate, fluorescence, higher = more signal.
Assay [16] is described as follows: probe aLAP1 signal on lysate-treated microarray – cell lysate, small-molecule microarray, COS7 lysate, primary screen (AID 1124).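 Further: lysate comes from COS7 cells expressing LAP1 and is applied at 0.3 µg/mL; score merges spot fluorescence near 667 nm with signal-to-noise over triplicate slides.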 To be noted: probe aLAP1, fluorescence, higher = more signal.
For a further assay, the system named is Sam68 (KHDRBS1). Put plainly: compounds binding KHDRBS1 protein – biochemical, small-molecule microarray, 635 nm fluorescence, primary screen (AID 1125).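 Further: score merges 667 nm channel intensity with signal to noise over triplicate slides.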 Conditions: higher = more signal.
Assay [17] relates to Chordin-like protein 2 (CHRDL2). Put plainly: compounds binding chordin-like 2 – biochemical, small-molecule microarray, 635 nm fluorescence, primary screen (AID 1126).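 Further: printed compound slides probed with Chrdl2 protein at 4 µg/mL for 1 h at 4 C; score merges 667 nm emission intensity with signal to noise over three replicate slides.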 Conditions: fluorescence 635 nm, higher = more signal.
For assay [18], the target named is Concanavalin-A (Canavalia ensiformis) (UniProt P02866). Nature of the assay: compounds binding concanavalin A lectin – biochemical, small-molecule microarray, Alexa647 label, 635 nm, artefact control for SMM control protein annotation, primary screen (AID 1127).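 Further: z combines 667 nm emission intensity with signal-to-noise across three replicate slides.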 To be noted: ConA-A647 binding fluorescence, higher = more signal.
Chain of Concanavalin-A (Canavalia ensiformis) (P02866 whole entry, looked up): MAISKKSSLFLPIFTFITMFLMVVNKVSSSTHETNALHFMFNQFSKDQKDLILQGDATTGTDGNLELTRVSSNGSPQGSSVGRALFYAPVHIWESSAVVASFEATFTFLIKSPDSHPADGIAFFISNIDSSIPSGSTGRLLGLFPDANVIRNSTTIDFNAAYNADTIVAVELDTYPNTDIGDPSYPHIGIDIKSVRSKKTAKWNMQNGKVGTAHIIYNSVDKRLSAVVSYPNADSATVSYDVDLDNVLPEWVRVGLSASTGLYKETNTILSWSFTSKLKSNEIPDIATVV

Chain of Left-right determination factor 2 (Homo sapiens) (O00292 whole entry, looked up): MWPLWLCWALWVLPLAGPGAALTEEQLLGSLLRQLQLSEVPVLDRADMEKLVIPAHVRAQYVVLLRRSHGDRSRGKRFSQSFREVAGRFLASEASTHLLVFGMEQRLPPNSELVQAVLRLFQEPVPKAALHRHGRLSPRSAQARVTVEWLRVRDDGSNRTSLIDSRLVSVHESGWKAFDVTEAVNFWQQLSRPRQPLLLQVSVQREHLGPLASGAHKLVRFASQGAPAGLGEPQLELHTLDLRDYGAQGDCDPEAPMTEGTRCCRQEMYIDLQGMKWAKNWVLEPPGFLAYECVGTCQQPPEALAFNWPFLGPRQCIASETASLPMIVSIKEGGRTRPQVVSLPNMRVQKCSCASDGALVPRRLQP
Chain of Alpha-bungarotoxin (Bungarus multicinctus) (P60615 whole entry, looked up): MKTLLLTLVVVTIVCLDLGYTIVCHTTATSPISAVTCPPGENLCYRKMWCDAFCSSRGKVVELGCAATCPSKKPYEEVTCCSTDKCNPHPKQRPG
Chain of Torsin-1A-interacting protein 1 (Homo sapiens) (Q5JTV8 whole entry, looked up): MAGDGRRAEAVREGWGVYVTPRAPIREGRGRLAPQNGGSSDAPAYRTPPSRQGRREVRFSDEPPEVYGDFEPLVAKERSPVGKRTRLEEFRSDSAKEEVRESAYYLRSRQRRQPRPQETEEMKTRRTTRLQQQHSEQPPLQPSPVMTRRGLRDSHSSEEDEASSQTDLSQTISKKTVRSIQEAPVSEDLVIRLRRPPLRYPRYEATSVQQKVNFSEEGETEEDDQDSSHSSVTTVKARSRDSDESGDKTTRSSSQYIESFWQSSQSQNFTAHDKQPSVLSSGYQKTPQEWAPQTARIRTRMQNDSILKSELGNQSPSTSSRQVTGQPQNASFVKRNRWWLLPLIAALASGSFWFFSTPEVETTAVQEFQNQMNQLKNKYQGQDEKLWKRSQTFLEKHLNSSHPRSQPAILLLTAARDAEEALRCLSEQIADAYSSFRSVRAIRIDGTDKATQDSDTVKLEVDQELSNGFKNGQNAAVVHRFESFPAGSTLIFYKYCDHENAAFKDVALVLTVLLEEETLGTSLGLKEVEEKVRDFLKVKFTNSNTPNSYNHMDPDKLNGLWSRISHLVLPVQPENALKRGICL
Chain of Albumin (Bos taurus) (P02769 whole entry, looked up): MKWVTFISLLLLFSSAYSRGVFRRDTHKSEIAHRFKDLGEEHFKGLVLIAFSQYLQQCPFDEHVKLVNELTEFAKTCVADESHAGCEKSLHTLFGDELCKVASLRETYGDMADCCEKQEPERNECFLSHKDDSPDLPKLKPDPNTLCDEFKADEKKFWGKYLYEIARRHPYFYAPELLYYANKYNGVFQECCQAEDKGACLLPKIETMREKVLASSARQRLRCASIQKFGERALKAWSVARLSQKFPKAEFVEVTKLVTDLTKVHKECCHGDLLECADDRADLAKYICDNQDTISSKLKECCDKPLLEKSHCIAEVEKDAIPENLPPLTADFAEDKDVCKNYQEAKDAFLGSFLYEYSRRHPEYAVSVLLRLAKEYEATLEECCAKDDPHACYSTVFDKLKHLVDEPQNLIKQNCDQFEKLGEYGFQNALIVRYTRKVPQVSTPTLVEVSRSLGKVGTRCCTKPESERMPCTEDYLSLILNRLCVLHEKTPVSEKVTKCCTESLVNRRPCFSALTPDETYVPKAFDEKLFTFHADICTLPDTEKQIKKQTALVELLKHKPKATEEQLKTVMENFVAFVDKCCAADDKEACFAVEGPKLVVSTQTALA

Regarding `CC1CC/C=C\[C@H]2OC34C=CCN(CCN5CCOCC5)C(=O)[C@H]3N(CCO)C(=O)[C@@H]4C2C(=O)O1` (stereo not given in full), the composite z-score in assay [1] was -1.99; in assay [3] it was -1.2; in assay [4] it was -0.714; in [5], -0.307; in assay [6], -0.166; in assay [7] it was -0.154. In addition, the composite z-score in assay [8] is -0.145; in assay [9] it was 0.0159; in [10], -1.02; in the assay with Albumin (Bos taurus), -0.0406; in assay [12] it was -0.22; in assay [13], -0.104. Further, the composite z-score is 0.802 in assay [14]; -0.265 in assay [15]; 0.973 in [16]; -2.29 in the assay on Sam68 (KHDRBS1); -1.02 in [17]; -0.889 in assay [18]. For the same compound, the z-score in assay [2] is -0.504. Further, the composite Z-score in [11] was 0.377 (inactive).

Regarding `CC(C)(C)OC(=O)CC[C@]1(C(=O)O)N=C(c2ccc(OCCCO)cc2)O[C@H]1c1ccccc1CN=[N+]=[N-]`, the composite z-score is -0.391 in [1]; -0.688 in assay [3]; 0.32 in assay [4]; 0.81 in assay [5]; -0.136 in assay [6]; 0.0668 in assay [7]. In addition, the composite z-score in assay [8] is 0.718; in assay [9], 0.69; in assay [10], -0.489; in the assay with Albumin (Bos taurus) it was 0.472; in assay [12], 0.0165; in [13], 0.0264. Moreover, the composite z-score in assay [14] is 0.917; in [15], 0.811; in [16], 0.383; in the assay with Sam68 (KHDRBS1), 0.0075; in assay [17], -0.237; in assay [18] it was -0.192. This compound yielded a z-score in assay [2] of 0.0879. In assay [11], the composite Z-score is -0.209 (inactive).

`COc1ccc([Si](C)(C)[C@@H]2[C@@H](CC(=O)N3CCC[C@H]3CO)O[C@]3(C(=O)N(Cc4ccc(N5C(=O)c6cccc7cccc5c67)cc4)c4ccccc43)[C@H]2C)cc1`: the composite z-score in assay [1] was 1.45; in [3] it was 0.515; in [4], 0.692; in assay [5], -0.292; in assay [6] it was -0.0437; in [7], 0.14. Moreover, the composite z-score in assay [8] is -0.37; in assay [9], 1.44; in [10], 1.82; with Albumin (Bos taurus), -0.647; in assay [12], 0.0996; in assay [13], -0.148. Moreover, the composite z-score in assay [14] was found to be 0.447; in assay [15], 1.77; in assay [16] it was 0.323; in the assay with Sam68 (KHDRBS1) it was 1.29; in assay [17], 1.3; in assay [18] it was 0.892. Further, the z-score in [2] was -2.25. For the same compound, the composite Z-score in [11] is 0.296 (inactive).

Regarding `CC(C)OC(=O)CC(=O)CC(O)c1cccc(C#N)c1` (stereo not given), the composite z-score is 1.32 in [1]; -0.0472 in assay [3]; 0.552 in assay [4]; 0.252 in assay [5]; -0.0944 in assay [6]; -0.16 in assay [7]. The composite z-score in assay [8] is -0.0956; in assay [9], 1.39; in [10] it was 0.684; in the assay with Albumin (Bos taurus), 0.586; in [12] it was 0.178; in assay [13], -0.022. The composite z-score was 0.522 in assay [14]; 1.03 in assay [15]; 0.0279 in assay [16]; 1.35 in the assay with Sam68 (KHDRBS1); -0.591 in assay [17]; 1.13 in [18]. The compound further gave a z-score in assay [2] of -0.664. The composite Z-score in assay [11] was 0.586 (inactive).

As to `NCCCCCCNC(=O)[C@H]1C[C@H]2C(=O)N[C@@H](Cc3ccccc3)C(=O)N2[C@H]1c1ccc(O)cc1`, the composite z-score was 0.74 in assay [1]; 0.338 in assay [3]; 1.44 in assay [4]; 1.17 in [5]; -0.0033 in assay [6]; -0.1 in assay [7]. Besides, the composite z-score in [8] is -0.0496; in assay [9], 1.21; in assay [10] it was 1.55; in the assay with Albumin (Bos taurus), 0.855; in assay [12] it was -0.0048; in [13], -0.176. Also, the composite z-score is 0.778 in assay [14]; 0.734 in [15]; 0.205 in [16]; 1.03 in the assay with Sam68 (KHDRBS1); -0.14 in assay [17]; 1.2 in assay [18]. The same compound came in with a z-score in assay [2] of 0.914. In addition, the composite Z-score in assay [11] is 0.126 (inactive).

With `C=CCOC(=O)[C@@H]1[C@H]2C(=O)O[C@H](c3ccccc3)[C@H](c3ccccc3)N2[C@H](c2ccc(OCCOC(=O)[C@H]3C[C@H]4C(=O)N[C@@H](CCCC[N+](C)(C)C)C(=O)N4[C@H]3c3ccc(O)cc3)cc2)[C@@]12C(=O)Nc1ccc(I)cc12`, the composite z-score is 0.505 in assay [1]; 1.05 in assay [3]; 1.64 in assay [4]; -0.116 in assay [5]; 0.0101 in [6]; 0.147 in assay [7]. Moreover, the composite z-score in assay [8] is -0.0927; in assay [9] it was 1.49; in [10], 1.89; with Albumin (Bos taurus), -0.914; in assay [12] it was 0.147; in [13] it was -0.0843. Moreover, the composite z-score is 0.534 in [14]; 2.74 in [15]; 0.577 in assay [16]; 1.3 with Sam68 (KHDRBS1); 1.16 in assay [17]; 1.19 in assay [18]. The z-score in assay [2] was -0.908. Besides, in assay [11], the composite Z-score is 4.1 (inactive).
